The entries come from a sample that favours hits as a whole.
CD40 NFkB inh: inhibitors of CD40-induced NF-kB signaling, primary screen, BL2 cells, luciferase reporter, single point | actives 0.94% (n = 83,000) | CD40L-induced, 4 h | inhibition, % at 10 µM;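 active = mean inhibition of at least 50% with a set share of replicates also reaching that level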;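 also: 0% = neutral control wells and 100% = IKK inhibitor VII at 50 µM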
Numbers without * were called inactive; [ ] = dose if it differs, or a comment.

SMILES	CD40 NFkB inh
C/C=C/c1ccc(C2[C@@H]3CN(Cc4cccc(F)c4)C[C@H]2N3)cc1 (stereo partly drawn)	9.5
OC[C@@H]1Nc2ccc(C#Cc3cccnc3)cc2[C@H]2NCC[C@@H]12	6.3[25 µM]
O=C(Cc1ccccn1)N1CCCCN2[C@H](CO)[C@@H](c3ccc(-c4ccccc4F)cc3)[C@@H]2C1	21.2[25 µM]
CCN(CC)CCOC1CCC2(C)C(=CCC3C4CCC(=O)C4(C)CCC32)C1 (stereo not drawn)	-10.9[25 µM]
COC(=O)[C@H]1[C@H](CO)[C@H]2Cn3c(ccc(/C=C/c4ccccc4)c3=O)[C@@H]1N2CC1CCCC1	19.7[25 µM]
C[C@@H]1O[C@@H](O[C@H]2C[C@@H](O)[C@]3(CO)[C@H]4[C@H](O)C[C@]5(C)[C@@H](C6COC(=O)C6)CC[C@]5(O)[C@@H]4CC[C@]3(O)C2)[C@H](O)[C@H](O)[C@H]1O (stereo partly drawn)	67.4*
O=C(Cc1ccccc1)N1CC2(C1)[C@H](c1ccccc1)[C@H](CO)N2Cc1cccc(Cl)c1	17.8[25 µM]
O=C(O)[C@@H]1[C@@H](CO)[C@@H]2Cn3c(ccc(-c4ccncc4)c3=O)[C@H]1N2S(=O)(=O)c1ccccc1F	0.3[25 µM]
COc1ccc(OC(=O)N(C)C[C@H]2OCc3ccccc3-c3c(n(C)c4ccccc34)C(=O)N([C@@H](C)CO)C[C@H]2C)cc1	20.6
CC1OC(OC2CC(O)C3(CO)C4C(O)CC5(C)C(C6=CC(=O)OC6)CCC5(O)C4CCC3(O)C2)C(O)C(O)C1O (stereo not drawn)	73.2*[25 µM]
O=C1NC(=O)c2c1c1c3ccccc3[nH]c1c1[nH]c3ccccc3c21	69.4*[25 µM]
CC(C)NC(=O)N1C[C@@H]2N[C@H](C1)C2c1ccccc1 (stereo partly drawn)	-2.9
COC(=O)C12OCC34C(CC5C(C)=C(O)C(=O)CC5(C)C3C(O)C1O)OC(=O)C(OC(=O)/C=C(\C)C(C)C)C24 (stereo not drawn)	92.2*
FC(F)(F)CN1C[C@@H]2C(c3ccc(Br)cc3)[C@H](C1)N2CC1CC1 (stereo partly drawn)	-3.8
Clc1ccc(C2=CCCC3CCC2N3)cn1 (stereo not drawn)	-13.6[25 µM]
Cc1ccc(OC(=O)N(C)C[C@@H]2OCc3ccccc3-c3c(n(C)c4ccccc34)C(=O)N([C@@H](C)CO)C[C@@H]2C)cc1	15.0[25 µM]
O=C1CCC2(O)C3Cc4ccc(O)c5c4C2(CCN3CC2CC2)C1O5 (stereo not drawn)	-8.3[25 µM]
O=C(Cc1ccccc1)N1CC2(C1)[C@H](c1ccccc1)[C@@H](CO)N2Cc1cccc(Cl)c1	25.4[25 µM]
C[C@@H]1CN([C@H](C)CO)C(=O)c2c(c3ccccc3n2C)-c2ccccc2CO[C@H]1CN(C)C(=O)Oc1ccccc1	9.5
CN1[C@@H]2Cn3c(cccc3=O)[C@H]1[C@@H](C(=O)NCC1CC1)[C@@H]2CO	-1.0[25 µM]
COC(=O)[C@@H]1[C@@H](CO)[C@@H]2Cn3c(ccc(C4=CCCCC4)c3=O)[C@H]1N2C(=O)Cc1ccccn1	-0.9[25 µM]
CC1=CC2OC3CC4OC(=O)C=CC=CC(=O)OCCC(C)C(O)C(=O)OCC2(CC1O)C4(C)C31CO1 (stereo not drawn)	102.6*
O=C(O)[C@@H]1[C@@H](CO)[C@@H]2Cn3c(ccc(C4=CCCCC4)c3=O)[C@H]1N2C(=O)Cc1ccccn1	-0.2[25 µM]
COC(=O)[C@@H]1[C@@H](CO)[C@@H]2Cn3c(ccc(-c4cccc(F)c4)c3=O)[C@H]1N2C(=O)CC1CC1	-9.1[25 µM]
COC(=O)[C@@H]1[C@@H](CO)[C@@H]2Cn3c(ccc(C4=CCCC4)c3=O)[C@H]1N2C(=O)CC1CC1	-0.2[25 µM]
SMILES	CD40 NFkB inh
CCOP(=O)(CCP(=O)(OCC)OCC)OCC.C[CH2][Sn]([Cl])([Cl])[CH2]C	59.3*
FC(F)(F)CN1C[C@@H]2N[C@H](C1)C2c1ccc(Br)cc1 (stereo partly drawn)	1.6
CC(=O)OC1C(=O)OCC23CCC4(C)OC4C2OC2CC(OC(=O)C=CC=CC(=O)OCCC1C)C3(C)C21CO1 (stereo not drawn)	67.7*
CC(=O)OC(C)(C)/C=C/C(=O)C(C)(O)C1C(O)CC2(C)C3CC=C4C(CC(O)C(=O)C4(C)C)C3(C)C(=O)CC12C (stereo not drawn)	60.0*
CC(=NNC(=S)N1CC2CCC(CC2)C1)c1nccs1	66.2*
CC(=O)N1C[C@@H]2C(c3ccccc3)[C@H](C1)N2C (stereo partly drawn)	-1.0
CC=Cc1ccc2n(c1=O)C[C@@H]1[C@@H](CO)[C@H](C(=O)OC)[C@H]2N1C(=O)CC1CC1 (mixture of isomers)	-18.7[25 µM]
NC(N)=N/N=C/c1cn(-c2ccccc2)nc1-c1cccs1	86.5*
O=C(Cc1cccnc1)N1CCCCN2[C@H](CO)[C@@H](c3ccc(C#CC4CCCC4)cc3)[C@H]2C1	-5.8[25 µM]
N#Cc1ccc(-c2ccc([C@H]3[C@H](CO)N4CCCCN(C(=O)Cc5ccccc5)C[C@@H]34)cc2)cc1	16.6[25 µM]
O=C(Cc1ccccn1)N1CCCCN2[C@H](C1)[C@@H](c1ccc(Br)cc1)[C@@H]2CO	0.2[25 µM]
CCCN1[C@@H]2Cn3c(ccc(-c4cccc(OC)c4)c3=O)[C@H]1[C@@H](C(=O)OC)[C@@H]2CO	-0.5[25 µM]
COc1ccc(C#Cc2ccc([C@H]3[C@@H](CO)N4CCCCN(C(=O)Cc5ccccc5)C[C@H]34)cc2)cc1	-5.9
Fc1ccc(CN2CC3NC(C2)C3c2ccc(Br)cc2)cc1 (stereo not drawn)	3.6
CCC(=O)N1[C@@H]2c3ccc(C4=CCCC4)c(=O)n3C[C@H]1[C@H](CO)[C@H]2C(=O)OC	8.9[25 µM]
FC(F)(F)CN1C[C@@H]2C(c3ccccc3)[C@H](C1)N2CC1CC1 (stereo partly drawn)	2.6
COC(=O)[C@H]1[C@H](CO)[C@H]2Cn3c(cccc3=O)[C@@H]1N2Cc1nccs1	8.3[25 µM]
C[C@H]1CN([C@@H](C)CO)C(=O)c2c(c3ccccc3n2C)-c2ccccc2CO[C@@H]1CN(C)C(=O)Oc1ccccc1	17.2
CC(C)NC(=O)N1CC2C(c3ccccc3)C(C1)N2C (stereo not drawn)	0.0
COc1cccc(-c2ccc3n(c2=O)C[C@@H]2[C@@H](CO)[C@H](C(=O)O)[C@H]3N2Cc2ccccc2F)c1	-3.4[25 µM]
CC1=NNC(=O)C1Br (stereo not drawn)	51.6*
CN1[C@@H]2CN(CC3CC3)C[C@H]1C2c1ccc(Br)cc1 (stereo partly drawn)	-14.0
O=C(O)[C@H]1[C@H](CO)[C@H]2Cn3c(ccc(-c4ccccc4F)c3=O)[C@@H]1N2C(=O)Nc1ccccc1	-7.6[25 µM]
C[C@]12CC[C@@H](O)C[C@@H]1CC[C@@H]1[C@@H]2CC[C@]2(C)[C@@H](C(=O)CO)CC[C@@H]12	-8.1[25 µM]
COC(=O)[C@H]1[C@H](CO)[C@H]2Cn3c(cccc3=O)[C@@H]1N2C(=O)C1CC1	-11.4[25 µM]
Oc1ccc2c3c1OC1c4oc5ccccc5c4CC4(O)C(C2)N(CC2CC2)CCC314 (stereo not drawn)	0.8[25 µM]
COc1ccc(OC(=O)N(C)C[C@@H]2OCc3ccccc3-c3c(n(C)c4ccccc34)C(=O)N([C@@H](C)CO)C[C@H]2C)cc1	38.4
C[C@H]1CCCC(=O)CCC/C=C/c2cc(O)cc(O)c2C(=O)O1	42.7*
C/C=C/c1ccc(C2[C@@H]3CN(Cc4cccnc4)C[C@H]2N3)cc1 (stereo partly drawn)	-3.0

Screening data from PubChem BioAssay.
